Several values for one entry are separate records, joined by “and”; a condition that tells them apart may be missing. Equal entries are not always repeated. Activity calls are given as the source filed them.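 How the source made its calls, unless noted: active means compounds whose cell count with miR-34 switched on is under 0.7 times the count with it off; inactive means the rest.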
Tests used:
[1] = sensitizers of A549 cells to miR-34 induction, primary screen, imaging, A549 dox-inducible miR-34, nuclei and caspase counts (AID 1347080); conditions: A549 miR-34 inducible, Hoechst nuclei count, 48 h
[2] = hESC survival regulators, cell-based (AID 493140; call rule not given here;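 further: cells exposed to compounds for four days before counting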); conditions: human embryonic stem cell survival screen; stronger effect = higher value
[3] = inhibitors of Cryptococcus chitosan production, flow cytometry, Cibacron Brilliant Red staining (AID 1347148; call rule not given here;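 further: compound exposure lasted three days at 37 degrees C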); conditions: Cryptococcus neoformans chitosan, stronger effect = lower value; at 10 µM unless noted
[4] = circadian clock period modulators, cell-based, LOPAC library, luminescence reporter (AID 2774; call rule not given here;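 further: values are relative to mean of DMSO wells on each plate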); conditions: circadian reporter cells, at 7 µM, actives lie on both sides
[5] = system: Hepatitis C virus NS3 helicase; assay: HCV NS3 helicase inhibitors, primary screen, biochemical, fluorescence polarization, LOPAC1280 library (AID 687035; in the data active means inhibition above about 37%); conditions: Purified HCV NS3 helicase, Cy5-dT15 ssDNA binding fluorescence polarization; stronger effect = higher value; concentration not given here
[6] = Cy5 fluorescence quenching or enhancement artefacts, artefact control for HCV NS3 helicase inhibitor project, biochemical, LOPAC1280 (AID 687037; call rule not given here); conditions: Cy5-DNA-NS3h complex fluorescence interference counterscreen
[7] = phospholipid biosynthesis inhibitors in animal cells, primary screen, cell-based, LOPAC library, screen 4 (AID 1347384; call rule not given here); conditions: phospholipid biosynthesis inhibition screen, at 10 µM
[8] = viability rescue of complex I mutant cybrids, primary screen, cell-based, galactose medium, ATP luminescence (AID 1645843;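 active means z-score of at least 1.8 in each of two replicates, scored against plate mean and spread of sample wells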;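 further: positive z means more ATP and so rescue of galactose-driven cybrid death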); conditions: complex I mutant cybrid cells, 72 h, stronger effect = higher value
[9] = stronger effect = lower value, cell number ratio, induced over uninduced
[10] = measured here: relative caspase fold change +Dox/-Dox
[11] = measured here: total cells with miR-34 induction, stronger effect = lower value
[12] = measured here: total cells without miR-34 induction

SMILES: CC(=O)OC1=C(C)NC(C)=C(OC(C)=O)C1c1ccccc1[N+](=O)[O-]
- fold change [1, 9]: 0.849 (inactive)
- fold change [1, 10]: 1.01
- cell count [1, 11]: 3570
- cell count [1, 12]: 4210

SMILES: C[C@H](CCCO)[C@H]1CC[C@H]2[C@@H]3[C@H](O)C[C@H]4CC(=O)CC[C@]4(C)[C@H]3C[C@H](O)[C@]12C
- fold change [1, 9]: 0.847 (inactive)
- fold change [1, 10]: 0.203
- cell count [1, 11]: 4760
- cell count [1, 12]: 5610

SMILES: CCCCCCCCCCCC(=O)O
- fold change [1, 9]: 1.01 (inactive)
- fold change [1, 10]: 1.12
- cell count [1, 11]: 5910
- cell count [1, 12]: 5870

SMILES: O=C(O)CCCCCC[C@@H]1[C@@H](CC[C@@H](O)CCc2cccc(C(F)(F)F)c2)[C@H](O)C[C@@H]1O
- fold change [1, 9]: 1.13 (inactive)
- fold change [1, 10]: 1.38
- cell count [1, 11]: 6150
- cell count [1, 12]: 5440

SMILES: CCCCC[C@H](O)/C=C/[C@H]1C2COC(C2)[C@@H]1C/C=C\CCCC(=O)O (stereo partly specified)
- fold change [1, 9]: 0.904 (inactive)
- fold change [1, 10]: 0.954
- cell count [1, 11]: 5380
- cell count [1, 12]: 5950

SMILES: O=C(CCC/C=C\C[C@@H]1[C@@H](/C=C/[C@@H](O)CCc2ccccc2)[C@H](O)C[C@@H]1O)NC(CO)CO
- fold change [1, 9]: 0.978 (inactive)
- fold change [1, 10]: 1.15
- cell count [1, 11]: 5210
- cell count [1, 12]: 5330

SMILES: O=P(O)(O)O[C@H]1[C@H](O)[C@@H](O)[C@H](OP(=O)(O)O)[C@@H](OP(=O)(O)O)[C@H]1O
- fold change [1, 9]: 1 (inactive)
- fold change [1, 10]: 0.768
- cell count [1, 11]: 5340
- cell count [1, 12]: 5330

SMILES: CCCCC[C@H](O)/C=C/[C@H]1CCC(=O)[C@@H]1CCCCCCC(=O)O
- fold change [1, 9]: 0.938 (inactive)
- fold change [1, 10]: 1.33
- cell count [1, 11]: 5360
- cell count [1, 12]: 5720

SMILES: CCCCCCCCCCCC(=O)CC(=O)N[C@H]1CCOC1=O
- fold change [1, 9]: 1.1 (inactive)
- fold change [1, 10]: 1.72
- cell count [1, 11]: 6190
- cell count [1, 12]: 5610

SMILES: CCCCC/C=C\C/C=C\CCCC/C=C\CCCC(=O)O
- fold change [1, 9]: 0.985 (inactive)
- fold change [1, 10]: 0.344
- cell count [1, 11]: 5360
- cell count [1, 12]: 5440

SMILES: NC(=NCC[C@H](N)C(=O)O)NO
- fold change [1, 9]: 0.915 (inactive)
- fold change [1, 10]: 0.994
- cell count [1, 11]: 4720
- cell count [1, 12]: 5160

SMILES: CCCCC/C=C\C/C=C\C/C=C\CCCCCCC(=O)OC
- fold change [1, 9]: 1.11 (inactive)
- fold change [1, 10]: 0.903
- cell count [1, 11]: 6440
- cell count [1, 12]: 5790

SMILES: O=C(O)CCC/C=C\C[C@@H]1[C@@H](/C=C/[C@H](O)COc2cccc(C(F)(F)F)c2)[C@H](O)C[C@@H]1O
- fold change [1, 9]: 1.06 (inactive)
- fold change [1, 10]: 0.987
- cell count [1, 11]: 6230
- cell count [1, 12]: 5890

SMILES: CCCCC[C@@H](O)/C=C/[C@H]1C=CC(=O)[C@@H]1CCCCCCC(=O)O
- fold change [1, 9]: 0.9 (inactive)
- fold change [1, 10]: 0.638
- cell count [1, 11]: 4870
- cell count [1, 12]: 5400

SMILES: CC[C@@H]1/C=C(\C)C[C@H](C)C[C@H](OC)[C@H]2O[C@@](O)(C(=O)C(=O)N3CCCC[C@H]3C(=O)O[C@H](/C(C)=C/[C@@H]3CC[C@@H](O)[C@H](OC)C3)[C@H](C)[C@@H](O)CC1=O)[C@H](C)C[C@@H]2OC
- fold change [1, 9]: 0.914 (inactive)
- fold change [1, 10]: 1.28
- cell count [1, 11]: 3590
- cell count [1, 12]: 3930

SMILES: O=C(NCCN1CCC(n2c(=O)[nH]c3cc(Cl)ccc32)CC1)c1ccc(F)cc1
- fold change [1, 9]: 0.968 (inactive)
- fold change [1, 10]: 1.46
- cell count [1, 11]: 6040
- cell count [1, 12]: 6240

SMILES: CC(C)Oc1ccc(Cc2ccc(NC3=NCCN3)cc2)cc1
- fold change [1, 9]: 0.976 (inactive)
- fold change [1, 10]: 0.967
- cell count [1, 11]: 5900
- cell count [1, 12]: 6040

SMILES: CCCCCC(=O)CC[C@H]1C(=O)C[C@H](O)[C@@H]1C/C=C\CCCC(=O)O
- fold change [1, 9]: 1.27 (inactive)
- fold change [1, 10]: 1.09
- cell count [1, 11]: 6060
- cell count [1, 12]: 4770

SMILES: NC(=O)c1cccc(-c2cccc(OC(=O)NCCCCCCc3ccccc3)c2)c1
- fold change [1, 9]: 0.904 (inactive)
- fold change [1, 10]: 0.743
- cell count [1, 11]: 5110
- cell count [1, 12]: 5650

SMILES: Nc1nc2[nH]c(=O)[nH]c2c(=O)[nH]1
- fold change [1, 9]: 0.901 (inactive)
- fold change [1, 10]: 0.746
- cell count [1, 11]: 6070
- cell count [1, 12]: 6740

SMILES: O=C(CCC/C=C\C[C@H]1C(=O)C[C@@H](O)[C@@H]1/C=C/[C@@H](O)CCc1ccccc1)NC(CO)CO
- fold change [1, 9]: 0.931 (inactive)
- fold change [1, 10]: 0.89
- cell count [1, 11]: 5500
- cell count [1, 12]: 5910

SMILES: CCCCCCCC/C=C\CCCCCCCCOCCOP(=O)([O-])OCC[N+](C)(C)C
- fold change [1, 9]: 0.927 (inactive)
- fold change [1, 10]: 0.887
- cell count [1, 11]: 5510
- cell count [1, 12]: 5950

SMILES: CCCCC[C@@](C)(O)/C=C/[C@H]1C(=O)C[C@H](O)[C@@H]1C/C=C\CCCC(=O)O
- fold change [1, 9]: 0.936 (inactive)
- fold change [1, 10]: 1.24
- cell count [1, 11]: 5370
- cell count [1, 12]: 5740

SMILES: CCCCCCCC/C=C\CCCCCCCC(=O)OC[C@H](CO)OC(C)=O
- survival [2]: 98.6 (inactive)
- fold change [1, 9]: 0.972 (inactive) and 0.952 (inactive)
- fold change [1, 10]: 0.87 and 0.868
- cell count [1, 11]: 6120 and 5660
- cell count [1, 12]: 6290 and 5950
- fold fluorescence [3]: 5.82 (inactive)

SMILES: O=C(O)CCC/C=C\C[C@@H]1[C@@H](/C=C/C(F)(F)COc2ccccc2)[C@H](O)C[C@@H]1O
- fold change [1, 9]: 1.03 (inactive)
- fold change [1, 10]: 1.05
- cell count [1, 11]: 5600
- cell count [1, 12]: 5440

SMILES: NC(=S)NCCC[C@H](N)C(=O)O
- fold change [1, 9]: 0.92 (inactive) and 1.03 (inactive)
- fold change [1, 10]: 1.34 and 0.799
- cell count [1, 11]: 5590 and 6220
- cell count [1, 12]: 6080 and 6060
- fold fluorescence [3]: 2.92 [at 261.4 µM] (inactive)

SMILES: O=C1C(Nc2ccccc2)=CC(=O)c2ncccc21
- fold change [1, 9]: 0.735 (inactive) and 0.883 (inactive)
- fold change [1, 10]: 1.99 and 0.965
- cell count [1, 11]: 1070 and 904
- cell count [1, 12]: 1450 and 1020
- fold fluorescence [3]: 7.9 [at 199.8 µM] (inactive)

SMILES: CC12C(=O)OC(=O)C1(C)C1CCC2O1 (stereo unspecified)
- period change [4]: -0.375 h (inactive)
- survival [2]: 0 (inactive)
- inhibition [5]: 0% (inactive)
- fluorescence ratio (interference) [6]: 1 (inactive)
- fold change [1, 9]: 1.31 (inactive) and 0.948 (inactive)
- fold change [1, 10]: 1.51 and 0.943
- cell count [1, 11]: 607 and 462
- cell count [1, 12]: 465 and 488
- fold fluorescence [3]: 5.03 [at 254.8 µM] (inactive)
- outcome [7]: inactive
- z-score [8]: -1.43 (inactive)

SMILES: CC/C=C\C/C=C\C/C=C\C/C=C\C/C=C\C/C=C\CCC(=O)NCCO
- fold change [1, 9]: 0.934 (inactive)
- fold change [1, 10]: 0.411
- cell count [1, 11]: 5920
- cell count [1, 12]: 6340

SMILES: COc1ccc2c(c1)c(CC(=O)Oc1ccc(-c3cc(=S)ss3)cc1)c(C)n2C(=O)c1ccc(Cl)cc1
- fold change [1, 9]: 0.929 (inactive)
- fold change [1, 10]: 2.02
- cell count [1, 11]: 5100
- cell count [1, 12]: 5490

From PubChem BioAssay
